We go through 8 molecules from paper PMC5540273 (PLoS ONE, 2017).

Structures are written as SMILES.

What all share (conditions): concentration: 1 μM, replicates: in singlicate; n = 1
In experiment [1] the test system is T1, ERK1.
T1 construct: gene MAPK3

The test system of experiment [2] is T2, ERK2.
T2 construct: gene MAPK1

Experiment [3] concerns T3, ERK3.
T3 construct: gene MAPK6

Experiment [4] has as its system T4, ERK4.
T4 construct: gene MAPK4

For experiment [5], the system named is T5, ERK5.
T5 construct: gene MAPK7

Experiment [6] concerns T6, ERK8.
T6 construct: gene MAPK15

Experiment [7] deals with ERN1.
Experiment [8] has as its system T7, FAK.
T7 construct: gene PTK2

In experiment [9] the test system is FER.
Experiment [10] relates to FES.
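Also: KINOMEscan kinase panel screen.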

Take `Cc1cccc(Nc2nc(N[C@H]3CCCC[C@H]3N)ncc2C(N)=O)c1.Cl` [GSK986310]: the “%Inh” value in [1] is 8%; in experiment [2], 27%; in experiment [3], 27%; in [4], 49%; in [5], 0%; in [6] it was 0%. The “%Inh” value in [7] is listed as 2%; in [8], 12%; in experiment [9], 84%; in [10] it was 0%.

For the molecule `Nc1ncc(-c2cn[nH]c2)c2scc(-c3ccc4c(c3)CCN4C(=O)Cc3ccccc3)c12` [GSK2593067], the “%Inh” value in experiment [1] stood at 3%; in experiment [2], 3%; in [3] it was 0%; in experiment [4], 0%; in experiment [5] it was 0%; in experiment [6], 10%. Also, the “%Inh” value in experiment [7] was 0%; in [8], 0%; in experiment [9], 29%; in [10] it was 0%.

With `O=C(Nc1n[nH]c2nc(-c3ccccc3)ccc12)C1CC1` [SB-708999], the “%Inh” value is 0% in experiment [1]; 3% in [2]; 46% in experiment [3]; 0% in experiment [4]; 0% in experiment [5]; 99.5% in experiment [6]. The “%Inh” value in experiment [7] was determined as 0%; in experiment [8], 0%; in experiment [9], 5%; in [10], 5%.

Turning to `Cn1cc(-c2cnc(N)c3c(-c4ccc5c(c4)CCN5C(=O)Cc4ccccc4)csc23)cn1` [GSK2593074], the “%Inh” value in [1] was 0%; in [2], 0%; in experiment [3] it was 0%; in experiment [4], 0%; in [5] it was 15%; in [6], 11%. Besides, the “%Inh” value in experiment [7] was found to be 28%; in experiment [8], 7%; in experiment [9] it was 10%; in experiment [10] it was 14%.

Turning to `CC(C)c1nc(-c2cccc(NS(=O)(=O)c3c(F)cccc3F)c2)c(-c2ccnc(Nc3ccc(N4CCOCC4)nc3)n2)s1.Cl` [GSK1723980], the “%Inh” value in experiment [1] is on record as 0%; in experiment [2], 0%; in experiment [3] it was 0%; in experiment [4] it was 0%; in experiment [5], 0%; in experiment [6], 97.9%. Moreover, the “%Inh” value in experiment [7] is reported as 50%; in experiment [8], 0%; in [9], 49%; in experiment [10], 18%.

As for `COc1ccc(C)c(Nc2ccnc(Nc3ccc(-c4cnc[nH]4)cc3)n2)c1.Cl` [GW784041], the “%Inh” value in experiment [1] amounted to 0%; in experiment [2] it was 9%; in experiment [3], 16%; in experiment [4], 0%; in [5] it was 0%; in [6], 4%. For the same molecule, the “%Inh” value in experiment [7] stood at 0%; in experiment [8] it was 0%; in experiment [9], 2%; in [10], 2%.

As for `CC(=O)Nc1cn2nc(Oc3cccc(NC(=O)c4cccc(C(F)(F)F)c4)c3)ccc2n1`, the “%Inh” value in [1] was found to be 0%; in experiment [2], 0%; in experiment [3], 0%; in experiment [4], 0%; in experiment [5], 0%; in experiment [6], 19%. The “%Inh” value in [7] is reported as 0%; in [8], 13%; in experiment [9] it was 3%; in experiment [10] it was 0%.

For the molecule `Nc1cccc(-c2ccc3c(N)n[nH]c3c2)c1` [GSK2193613], the “%Inh” value in experiment [1] worked out at 0%; in experiment [2], 0%; in [3], 11%; in experiment [4], 14%; in [5], 0%; in experiment [6], 15%. The “%Inh” value in [7] stood at 4%; in experiment [8], 16%; in experiment [9], 11%; in experiment [10], 16%.
